Experimental data reported in PubChem BioAssay AID1986 (Sanford-Burnham Center for Chemical Genomics, 2009).
Out of some 290,000 compounds screened, about 890 (0.31%) were called active. Rule as the data show it: active = inhibition mostly above about 52% (no sharp cut-off); inactive = mostly below about 76%. The sample as a whole holds a higher share of actives than the screen did.

Test: inhibitors of HIV fusion peptide binding, primary screen, biochemical, uHTS, fluorescence dequenching (AID 1986)
Conditions: cell-free peptide binding, 30 min, stronger effect = higher value
[1] = measured here: repeat confirmation average inhibition, at 18.6 µM

Row | Compound | inhibition (at 20 µM) | inhibition [1] [%]
1 | Cc1nc(C2COc3ccccc3O2)sc1C(=O)O (stereo not given) | 1.6% (inactive) | –
2 | COc1ccc(Cl)cc1N=Cc1c(O)c2ccccc2oc1=O | 0.2% (inactive) | –
3 | CCOCCCNC(=O)c1cc2c(=O)n3cccc(C)c3nc2s1 | -1.3% (inactive) | –
4 | CC(=O)c1ccc(N(C)C)c2c(N(C)C)cccc12 | -0.7% (inactive) | –
5 | O=C(O)C(c1ccccc1)N1C(=O)/C(=C\c2ccc(-c3cccc(Cl)c3)o2)SC1=S (stereo not given) | 91.2% (active) | 120
6 | Cc1ccc(S(=O)(=O)CCSc2cccc(C(=O)Nc3ccccc3C(=O)O)c2)cc1 | 51.2% (active) | –
7 | CC1=CC2=NC(=O)/C(=C/c3coc4ccc(Cl)cc4c3=O)C(=N)N2O1 | 99.7% (active) | 62.3
8 | CC(=O)c1cc(NC(=O)c2cccc(C(F)(F)F)c2)c(=O)oc1/C=C/N(C)C | 75.6% (active) | 91.6
9 | N#Cc1c(N)oc(-c2ccco2)c1-c1ccco1 | 2.6% (inactive) | –
10 | O=c1cc(O)c2sc(Nc3ccc(Cl)c(F)c3)nc2[nH]1 | 46.9% (inactive) | –
11 | CSc1nnc(-c2ccccc2N=Cc2c(C)[nH]n(-c3ccccc3)c2=O)c(=O)[nH]1 | 6% (inactive) | –
12 | Cc1ccc(C)c(NC(=O)CSc2nnc(C3CCCCC3)o2)c1 | -1.1% (inactive) | –
13 | Cc1ccc(-n2cccc2/C=C2/C(=N)N3C(=NC2=O)SN=C3S(C)(=O)=O)cc1 | 77.1% (active) | –
14 | COc1ccc(OC)c(CNC(=O)CCC(=O)N2Cc3cccc(OC)c3Oc3ncccc32)c1 | 1.2% (inactive) | –
15 | Cn1c(CC(=O)Nc2ccc(Cl)cc2)nnc1SCC(=O)N1CCOCC1 | -1% (inactive) | –
16 | COc1ccc(Cc2nc3ccc(C(=O)N(C)CCc4cnn(C)c4)cc3o2)cc1OC | 0.7% (inactive) | –
17 | CCN(CC)CCCNC(=O)CNC(=S)N(CCCN1CCOCC1)Cc1cccs1 | -0.5% (inactive) | –
18 | O=C(NC1CCCCC1)Oc1cc2oc(=O)sc2cc1Br | -1.5% (inactive) | –
19 | CNC(=O)c1ccc(-c2cc(C(F)(F)F)nn2C)s1 | -1.4% (inactive) | –
20 | COc1ccc2c(=O)cc(-c3ccccc3F)oc2c1 | -1.9% (inactive) | –
21 | CC(C)=Cc1oc2ccc([N+](=O)[O-])cc2c1N1CCOCC1 | 0.3% (inactive) | –

Row | Compound | inhibition (at 20 µM) | inhibition [1] [%]
22 | CC(CNC(=O)CCS(=O)(=O)c1cc2c(cc1Cl)NC(=O)CO2)c1ccccc1 (stereo not given) | -0.3% (inactive) | –
23 | O=C(N/N=C/c1ccncc1)c1cc(C2CC2)nc2ccccc12 | -0.8% (inactive) | –
24 | CCCCCCCCCCCCCCCC[n+]1ccc(C(N)=O)cc1 | -14.2% (inactive) | –
25 | COc1ccc2sc(/C=C/c3ccccc3O)[n+](C)c2c1 | 69.1% (active) | 88.7
26 | CCCN1C(=O)/C(=C/c2ccco2)SC1=Nc1ccc(OC)cc1 | 13.2% (inactive) | –
27 | CCN1CCN(Cc2c(O)ccc3c2O/C(=C\C=C\c2ccccc2OC)C3=O)CC1 | 149% (inactive) | –
28 | COc1ccc(NS(=O)(=O)c2cccc(NC(=O)NC3CCCCC3)c2)cc1 | 2% (inactive) | –
29 | COc1ccc(S(=O)(=O)/N=C2/NC(=O)/C(=C\c3ccco3)S2)cc1 | 60.8% (active) | –
30 | Cc1cc(/C=C(/C#N)c2nc3ccccc3[nH]2)c(C)n1-c1ccccc1C(=O)O | 9.7% (inactive) | –
31 | O=C(N/N=C/c1cc2c(cc1Br)OCO2)c1cc2ccccc2o1 | -0.4% (inactive) | –
32 | Cc1ccc(-c2csc(NC(=O)c3ccco3)n2)cc1C | 2% (inactive) | –
33 | COCCSc1nnc(NC(=O)c2ccc(NC(=O)C(C)C)cc2)s1 | 1.5% (inactive) | –
34 | O=C(O)c1cc(-c2ccco2)nn1-c1ccc(Cl)cc1 | 72.4% (inactive) | 4.8
35 | COc1ccccc1N1C(=O)C2C(C(=O)c3ccccc3)=NN(c3ccc(C)cc3)C2C1=O (stereo not given) | 85.1% (active) | 102
36 | CC(C)OC(=O)c1cccc2c1C(=O)c1ccccc1-2 | -0.7% (inactive) | –
37 | N=C1/C(=C\c2coc3ccccc3c2=O)C(=O)N=C2SC=CN12 | 146% (inactive) | –
38 | Cc1onc(-c2ccccc2Cl)c1C(=O)Nc1ccc(Br)cc1 | -0.2% (inactive) | –
39 | COc1cccc(C2C3CN(C)CC=C3C(C#N)=C(N)C2(C#N)C#N)c1OC (stereo not given) | 149% (inactive) | –
40 | CC(C)OC(=O)c1c2c(n3ccccc13)C(=O)c1ccccc1C2=O | 103% (active) | –
41 | Cc1c(NC(=O)COC(=O)/C=C/c2ccc(Cl)cc2)c(=O)n(-c2ccccc2)n1C | -0.5% (inactive) | –
42 | CN1CCN(c2ccc(NC(=O)CSc3nnnn3-c3ccccc3F)cc2)CC1 | -0.3% (inactive) | –

Row | Compound | inhibition (at 20 µM) | inhibition [1] [%]
43 | CC1=NOC(=O)/C1=C/c1ccc(N(C)C)cc1 | -2.2% (inactive) | –
44 | COc1ccc(OC)c2[nH]c(=O)c(CCNC(=O)c3ccc(S(=O)(=O)N4CCCCC4)cc3)cc12 | -1.4% (inactive) | –
45 | CN1C2C=C(N(CCc3ccccc3)C(=O)c3ccc(Cl)cc3)CC1CC2 (stereo not given) | -0.4% (inactive) | –
46 | CC(=O)Nc1ccc(C(=O)/C=C/c2ccco2)cc1 | 36% (inactive) | –
47 | CC(C)C1/C(=N/O)CC(c2ccccc2)NC1c1ccccc1 (stereo not given) | 0% (inactive) | –
48 | CCc1nnc(NS(=O)(=O)c2ccc(NC(=S)NC(=O)/C=C/c3ccc(OC)cc3)cc2)s1 | 34.6% (inactive) | –
49 | COc1ccc(NC(=S)NNc2ccc(S(=O)(=O)Nc3ccccc3C(=O)O)cc2[N+](=O)[O-])cc1 | 52.4% (active) | –
50 | Cc1ccc(-c2nn(CCC(=O)O)cc2/C=C\C(=O)c2ccc(Br)cc2)cc1 | 48.6% (inactive) | –
51 | Nc1c(C(=O)N/N=C/c2ccc(F)cc2)oc2nc(-c3ccccc3)cc(-c3ccco3)c12 | 44.8% (inactive) | –
52 | CCC(C(=O)OCCOCCN(CC)CC)c1ccccc1 (stereo not given) | -1.7% (inactive) | –
53 | Cc1cc(C)n2nc(C(=O)N3CCOCC3)nc2n1 | -0.9% (inactive) | –
54 | CCOC(=O)c1oc2ccccc2c1NC(=O)C1CCCCC1 | 2.3% (inactive) | –
55 | O=C(NN=C1CCN(Cc2ccccc2)CC1)c1cc2ccccc2cc1O | 56% (active) | –
56 | C=C1c2cccc(O)c2C(O)=C2C(=O)[C@]3(O)C(O)=C(C(N)=O)C(=O)[C@@H](N(C)C)[C@@H]3[C@@H](O)[C@H]12 | 63.7% (active) | –
57 | CCOc1ccc(N2C(=O)C3Sc4[nH]c(=O)sc4C(/C=C/c4ccccc4)C3C2=O)cc1 (stereo not given) | 53.6% (active) | –
58 | COC(=O)c1sc2ccccc2c1NC(=O)c1ccc(S(=O)(=O)N2CC(C)CC(C)C2)cc1 (stereo not given) | -1.5% (inactive) | –
59 | CCOC(=O)c1cc2c(=O)n3cccc(C)c3nc2n(Cc2ccccc2Cl)c1=N | -3.9% (inactive) | –
60 | Cc1ccc(/C=C2\SC(N3CCCCC3)=NC2=O)cc1 | -1.2% (inactive) | –
61 | Cc1sc2ncnc(SCc3ccc(C(=O)O)cc3)c2c1C | 9.5% (inactive) | –
62 | COc1ccc(CCNS(=O)(=O)c2cccc3nsnc23)cc1OC | 0.3% (inactive) | –
63 | N#Cc1c2nc3ccccc3nc2n2cc(NC(=O)c3ccc(F)cc3)ccc12 | 76.7% (inactive) | -2.2
